# Screens (PubChem BioAssay)
# mIDH1 inhibitor – blocks human mutant IDH1 R132H enzyme | IDH1-R132H enzyme, NADPH consumption, diaphorase/resazurin fluorescence | Potency, µM (highest dose often 76.6 µM), without a hit: at the top dose activity change, negative = inhibition, most hits filed as inhibitors | 0.093% of 390,000 active | AID 602179; further: nearly all actives have a fitted effect of over 65% in size
#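 IDH1-R132H (0.5 ug/mL) preincubated 30 min with compound, then NADPH (0.016 mM) and alpha-KG (2 mM) added; 80 min at RT, pH 7.5. Remaining NADPH coupled via diaphorase/resazurin to fluorescence (540/590 nm); concentration-response curves normalized to no-enzyme control.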
# TrxR1 inh – rat TrxR1 inhibition; recombinant rTrxR1, NADPH fluorescence consumption, selenite substrate; 1% of 390,000 active; Potency, µM (series often up to 114 µM), inactives show at the highest dose activity change, negative = inhibition, most hits filed as inhibitors; O89049; further: nearly all actives have a fitted effect of over 65% in size
# Target sequence (O89049 whole entry, looked up): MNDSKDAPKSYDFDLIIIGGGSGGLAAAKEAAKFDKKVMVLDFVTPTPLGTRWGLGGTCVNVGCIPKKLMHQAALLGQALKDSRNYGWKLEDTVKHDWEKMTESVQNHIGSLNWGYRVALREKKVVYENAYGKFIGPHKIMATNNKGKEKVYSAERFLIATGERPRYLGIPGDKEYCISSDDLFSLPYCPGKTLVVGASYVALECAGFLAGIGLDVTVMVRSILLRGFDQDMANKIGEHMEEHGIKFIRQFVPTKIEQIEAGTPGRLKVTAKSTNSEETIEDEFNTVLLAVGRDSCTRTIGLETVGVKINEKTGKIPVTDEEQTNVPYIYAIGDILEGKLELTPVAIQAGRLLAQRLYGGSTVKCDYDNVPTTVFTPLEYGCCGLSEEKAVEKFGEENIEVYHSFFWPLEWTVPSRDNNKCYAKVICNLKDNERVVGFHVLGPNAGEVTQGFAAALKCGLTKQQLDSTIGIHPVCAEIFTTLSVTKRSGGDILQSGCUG
#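 Rat TrxR1 (90 nM in the dispensed reagent) was pre-reduced with 400 uM NADPH for 5 min at room temperature, then incubated with compound for 15 min. After 400 uM selenite was added, NADPH fluorescence (Ex 340/Em 450 nm) was followed for 8 min.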
# GLS inh – inhibitors of human glutaminase (GLS) | O94925 | GLS enzymatic activity, qHTS titration | Potency, µM (titrated, usually from 45.5 µM), inactives show at the highest dose activity change, negative = inhibition, hits mostly inhibitors | 0.21% of 410,000 active | AID 624170
#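 hKGA in 45 mM KH2PO4 pH 8.2, 0.02% Tween-20 with pin-transferred compounds; 1 mM L-glutamine (stock) plus glutamate oxidase/HRP/Amplex Red coupling added. Fluorescence read initially and after 30 min at RT.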
# TrxR1 substrate – substrates of rat thioredoxin reductase 1. purified TrxR1 substrate turnover, NADPH consumption readout. 0.01% of 390,000 active. O89049. Potency, µM (doses to about 114 µM), inactives show at the top dose activity change, negative = substrate turnover; further: nearly all actives have a fitted effect of over 50% in size
#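 Rat TrxR1, dispensed at 90 nM, was prereduced with 400 uM NADPH (final) for 5 min at ~22 deg C, then incubated with compound 15 min before 400 uM selenite. A first-read NADPH fluorescence drop versus no-compound background flagged substrates.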
# * hit, by the source's call; ? = inconclusive; nt = no result shown; [ ] = remark or other dose. Compounds with a hit are over-represented: about 1.2% of the library has one in this group of screens. The call rests on the fitted dose curve; in most records, active means well fitted curve in the direction sought with a large enough effect; inconclusive means small, poorly fitted or top-dose-only effect, or another doubt; inactive means no such curve, though single readings can be large; an effect the other way counts as inactive or inconclusive. On the % scale 0 is the no-effect control and ±100 the full control effect; potency means the concentration at half of the fitted maximal effect.
SMILES,mIDH1 inhibitor,TrxR1 inh,GLS inh,TrxR1 substrate
COC(=O)C1=C(C)N(c2ccc(F)c(Cl)c2)C(=O)C1,3%,14µM*,0%,7%
O=C(NCc1ccco1)[C@@H]1CCCN1C(=O)c1cccs1,0%,79µM*,2%,4%
Cc1ccnc(NC(c2ccsc2)c2ccc3ccc(C)nc3c2O)c1 (stereo not drawn),1%,3.5µM*,19%,6%
COC(=O)[C@@H]1[C@@H](C#N)C2(c3ccccc3-c3ccccc32)N(c2ccc(Cl)cc2)N1C#N,-30%,7.9µM*,?,-4%
CN1C(=O)/C(=N\OC(=O)c2ccccc2Cl)c2ccccc21,-1%,10µM*,24%,5%
O=C(/C=C/c1ccco1)NCCc1ccc(F)cc1,0%,45µM*,-29%,4%
COC(=O)N1C(=O)[C@@](c2ccccc2)(C(C)C)N1C(=O)OC,-1%,18µM*,16%,-1%
O=C(c1cc(-c2ccco2)nc2ccccc12)N1CCN(Cc2ccccc2)CC1,0%,40µM*,-2%,109%
Brc1ccc(/C=C2\C=Cc3ccccc32)cc1,nt,32µM*,nt,1%
Cc1ccc(S(=O)(=O)N2CCN(c3nc(-c4ncco4)nc4ccccc34)CC2)cc1,nt,8%,nt,1%
COCCNC(=O)c1cc2cc3ccc(OC)cc3nc2o1,15%,71µM*,-11%,868%
Cc1cc(C)nc(-n2nc(C)c3c2N(Cc2ccccc2F)C(=O)CC3c2ccc(Cl)cc2)n1 (stereo not drawn),8%,23%,5%,0%
O=C(CSC1=NS(=O)(=O)c2ccccc21)Nc1ccccc1,14%,7.9µM*,3%,6%[57.1 µM]
Cc1csc(N/N=C/c2ccc(O)c([N+](=O)[O-])c2)n1,4%,28µM*,10%,-23%
CN1CCc2c(sc3c2C(=O)NC(c2ccc(C(C)(C)C)cc2)N3)C1 (stereo not drawn),-1%,-18%,16µM*,65%
CCCCCCC(=O)N(O)C1CC(=O)N(c2ccc(Br)cc2)C1=O (stereo not drawn),6%,22µM*,62%,-3%
CCOc1cc(/C=C2\NC(=O)NC2=O)cc([N+](=O)[O-])c1O,-4%,50µM*,-20%,-11%
CN(CCCC1CCCC1)C(=O)CC1C(=O)NCCN1Cc1cccc(F)c1F (stereo not drawn),12%,40µM*,7%,9%
Cc1nn(-c2ccc(F)cc2)c(-n2cccc2)c1C(=O)N1CCN(c2ccc(F)cc2)CC1,-5%,20%,8%,-3%
CN1CCC[C@@H](CC2c3ccccc3Sc3ccccc32)C1,nt,nt,-11%[20 µM],nt
CC1CN(C(=O)CCC(=O)NCc2cccs2)c2cc(Cl)ccc2O1 (stereo not drawn),-6%,2%,-5%,15%
NNC(=O)c1csc(CS(=O)(=O)c2ccc(Cl)cc2)n1,5%,1%[57.1 µM],-2%,6%
COc1cc2c(cc1NC(=O)COc1cc(C)ccc1C)oc1ccccc12,-7%,16%,9%,0%
COc1cc(/C=N/NC(=O)CC2C(=O)NN=C2C)ccc1O (stereo not drawn),-2%,6%,21%,-1%
CC(C)Cn1c(N)c(C(=O)CCl)c(=O)n(C)c1=O,0%,?,0%,3%
SMILES,mIDH1 inhibitor,TrxR1 inh,GLS inh,TrxR1 substrate
CCOc1ccc(C2Nc3cccc4cccc(c34)N2)cc1OC,10%,28µM*,16%,1%
[2H]c1c([2H])c([2H])c2c([nH]c(=S)n2C2CCN(CCCC(=O)c3ccc(F)cc3)CC2)c1[2H],nt,nt,8%,nt
CCc1ccccc1N1CSC2=C(C#N)C(c3cc(OC)c(OC)cc3OC)CC(=O)N2C1 (stereo not drawn),4%,?,-3%,1%
COc1ccc(S(=O)(=O)N/N=C\c2ccc([N+](=O)[O-])o2)c(OC)c1,10%,35µM*,-8%,-15%
CCN(CC)C(=O)CSC1=Nc2ccccc2C2=NC(c3ccccc3)C(=O)N12 (stereo not drawn),-1%,-21%[57.1 µM],13µM*,35%[57.1 µM]
CCOC(=O)N1CCN(c2c(F)cc3[nH]c(=S)[nH]c3c2Br)CC1,1%,-8%,7.1µM*,1%
CS(=O)(=O)Nc1ccc(C2=NN(S(C)(=O)=O)C(c3ccccc3)C2)cc1 (stereo not drawn),2%,79µM*,-13%,163%
O=C(C[n+]1ccccc1Br)c1ccc2c(c1)CCCC2,nt,-29%,nt,7%
CCCS(=O)(=O)NC(=O)C1(C)CCN(C(=O)c2c(-c3ccccc3)noc2C)C1 (stereo not drawn),nt,nt,9%,nt
CC(=O)c1cccc(NC(=O)Cn2c(=O)oc3cc(S(=O)(=O)NCc4ccccc4)ccc32)c1,0%,7%[57.1 µM],5%,5%[57.1 µM]
CC[n+]1ccnc2ccccc21,nt,?,nt,5%
Cc1ccc(NC(=O)CN2C(=O)S/C(=C\c3cc(Cl)c(OCC(=O)O)c(Cl)c3)C2=O)cc1,37µM*,-12%,?,-6%
CCC(=O)Nc1ccc(C2C(=O)c3ccccc3C2=O)cc1,1%,-13%,46%,-14%
CC(=O)Nc1ccc(NC(=O)c2nc(S(=O)(=O)Cc3ccc(F)cc3)ncc2Cl)cc1,6%,1.3µM*,9%,-2%
CC(=NNC(=S)N1CCC1)c1ccccn1,4%,7.1µM*,29%,-5%
CCCCCCCCOC(=O)c1cc([N+](=O)[O-])c(Sc2ncnc3nc[nH]c23)c([N+](=O)[O-])c1,2%,40µM*,-28%,-7%
O=C(NCCN1CCOCC1)c1ccc(Cl)c(Cl)c1,2%,24%,1%,-1%
CCc1ccc(CNC(=O)c2cnc3sc4cc(OC)ccc4n3c2=O)cc1,3%,10%,-1%,6%
COc1ccc(C2/C=C\CN(CC3CCCCC3)C(Cc3ccccc3)C(=O)N2Cc2ccc(F)cc2)cc1 (stereo not drawn),nt,1%,nt,-6%
O=C(O)C1Nc2c(Cl)cc(Cl)c(Cl)c2C2C=CCC12 (stereo not drawn),-16%,?,?,-1%
CNC(=O)c1cc(Nc2nnc(-c3ccc(O)cc3)c3ccccc23)ccc1OC,2%,4%,11µM*,0%
Nc1nc(CN2CCCCCC2)nc(Nc2ccccc2)n1,-6%,16µM*,38%,6%[57.1 µM]
Cc1cc(=O)oc2cc(OCCCN3C(=O)c4ccccc4C3=O)ccc12,1%,15%,-2%,7%
Cc1ccccc1-c1cn(-c2ccccc2)c(=S)[nH]1,1%,-15%,11µM*,14%
COc1cc(Nc2ccc(C)cc2)c([N+](=O)[O-])nc1[N+](=O)[O-],7%,4.5µM*,-10%,-12%
Cc1ccc(Nc2nc(CSc3nnc(-c4ccncc4)n3C)cs2)cc1,0%,-2%,6%,0%
O=c1c(C(c2ccccc2)c2c(O)nc3n(c2=O)CCCS3)c(O)nc2n1CCCS2,5%,?,20%,3%
CCc1ccc(NC(=O)C(CC)n2c(=O)c(-c3ccccc3NC(C)=O)nc3ccccc32)cc1 (stereo not drawn),nt,16%,-4%,5%
Oc1ccc(N=Cc2cc(Br)c(N3CCOCC3)o2)cc1,9%,32µM*,0%,-7%
